Screening data deposited in PubChem BioAssay by National Center for Advancing Translational Sciences (NCATS).
This excerpt belongs to a sample that is enriched for hits.
DT40 TDP1 no CPT = qHTS for Inhibitors of human tyrosyl-DNA phosphodiesterase 1 (TDP1): qHTS in cells in absence of CPT; DT40 Tdp1-/- hTDP1 cells, no CPT, ATP luminescence, 48 h; Potency, µM (doses to about 46.2 µM), inactives show at the top dose activity change, negative = growth inhibition, hits mostly inhibitors; actives 15% (n = 420,000); also: potency is read from the fitted curve at half-maximal effect; nearly all actives have a fitted effect of over 55% in size
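Readout: luminescence from CellTiter-Glo after 30 min in the dark at RT. Cells: DT40 Tdp1-/- with stable hTDP1, 400/well. Exposure: compounds alone, ≥48 hr, 37 °C.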
HT1080NT lethal = kills 2HG-producing HT-1080-NT fibrosarcoma cells | actives 1.6% (n = 360,000) | HT-1080-NT fibrosarcoma viability, CellTiter-Glo ATP luminescence, 48 h | Potency, µM (doses to about 46.1 µM), for the others: at the highest dose activity, negative = less viability, actives largely listed as cytotoxic | AID 686970;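 also: NT is the 2HG producing partner of a matched IDH1 knockdown line; potency is read from the fitted curve at half-maximal effect; 0% = DMSO-treated cells and -100% = media-only wells without cells; nearly all actives have a fitted effect of over 55% in size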
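HT-1080-NT fibrosarcoma cells (2HG-overproducing), 750 cells/well in RPMI with 5% FBS, dosed after 2 h and incubated 48 h at 37C. CellTiter-Glo luminescence normalized to DMSO and no-cell wells; concentration-response curves fitted and classed.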
12-LOX inh = blocks human arachidonate 12S-lipoxygenase | P18054 | purified 12hLO, xylenol orange hydroperoxide absorbance | Potency, µM (highest dose often 108 µM), inactives show at the highest dose activity change, negative = inhibition, usual class: inhibitors | actives 1.1% (n = 580,000) | AID 1671190; also: potency is read from the fitted curve at half-maximal effect
Target sequence (P18054 whole entry, looked up): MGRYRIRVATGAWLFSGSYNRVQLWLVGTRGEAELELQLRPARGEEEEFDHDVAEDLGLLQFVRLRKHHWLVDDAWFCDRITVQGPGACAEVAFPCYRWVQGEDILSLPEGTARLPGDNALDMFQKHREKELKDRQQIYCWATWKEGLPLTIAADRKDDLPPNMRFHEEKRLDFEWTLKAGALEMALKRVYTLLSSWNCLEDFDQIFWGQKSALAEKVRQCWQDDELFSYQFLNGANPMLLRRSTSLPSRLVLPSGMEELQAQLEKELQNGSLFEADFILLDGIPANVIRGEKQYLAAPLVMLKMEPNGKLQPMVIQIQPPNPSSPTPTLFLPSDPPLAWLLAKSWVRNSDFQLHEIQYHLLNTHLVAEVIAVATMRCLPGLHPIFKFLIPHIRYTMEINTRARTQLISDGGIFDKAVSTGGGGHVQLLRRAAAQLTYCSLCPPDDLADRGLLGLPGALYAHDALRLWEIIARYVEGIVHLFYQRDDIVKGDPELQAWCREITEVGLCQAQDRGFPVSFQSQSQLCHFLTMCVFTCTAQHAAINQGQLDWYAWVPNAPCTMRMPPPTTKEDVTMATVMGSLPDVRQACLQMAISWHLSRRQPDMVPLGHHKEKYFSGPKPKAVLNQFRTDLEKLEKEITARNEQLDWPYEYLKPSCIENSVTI
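Purified human 12hLO at 150 nM in 25 mM Hepes, 0.01% Triton X-100, pH 7.0, preincubated 15 min at room temperature with compound. Reaction started with 40 uM arachidonic acid, 30 min at room temperature. Hydroperoxide measured by Fe-xylenol orange, 573/405 nm absorbance ratio.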
DT40 TDP1 CPT = growth inhibition of DT40 Tdp1-/-;hTDP1 cells with camptothecin (screen for TDP1 inhibitors). chicken DT40 Tdp1-/-;hTDP1 cells + 20 nM CPT, ATP luminescence, 48 h. Potency, µM (series often up to 46.2 µM), inactives show at the top dose activity change, negative = growth inhibition, usual class: inhibitors. actives 12% (n = 420,000); also: potency is read from the fitted curve at half-maximal effect; nearly all actives have a fitted effect of over 55% in size
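Chicken DT40 Tdp1-/- cells stably complemented with human TDP1 were seeded at 400 cells/well in medium containing 20 nM camptothecin, exposed to pin-transferred compounds, and grown at 37 °C for at least 48 hr. Viability was read as ATP luminescence.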
IL1B secr inh = inflammasome signaling inhibition, IL-1 beta readout. THP-1 LPS/ATP IL-1B secretion, AlphaLISA, 16 h; hits give low values. activity change, % at 57.5 µM. actives 4.7% (n = 360,000); in the data active = activity change below about -50%; inconclusive = mostly about -30% to -49%
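Secreted IL-1B measured by AlphaLISA bead assay after 16 h compound exposure of THP-1 cells; compounds (final up to 57.5 uM) added 1 h before LPS (250 ng/mL) and ATP (1.25 mM) stimulation; lower signal means less secretion.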
HT1080 IDH1KD tx = kills HT-1080 cells with IDH1 knockdown. AID 686971. Potency, µM (top dose mostly 46.1 µM), without a hit: at the highest dose activity, negative = toxicity, most hits filed as cytotoxic. HT-1080 IDH1 knockdown viability, ATP luminescence, 48 h. actives 2% (n = 360,000);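 also: potency is read from the fitted curve at half-maximal effect; 0% = DMSO wells and -100% = cell-free medium wells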
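After a 2 h attachment period, IDH1KD HT-1080 cells took pin-transferred compound for 48 h at 37 °C; ATP-based luminescence after 10 min room-temperature reagent incubation reported viability.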
An asterisk follows results filed as active; ? = inconclusive; . = no result shown; [ ] = remark or other dose. Unless noted, calls follow the shape of the dose curve; as a rule, active = well fitted curve in the direction sought with a large enough effect; inconclusive = small, poorly fitted or top-dose-only effect, or another doubt; inactive = no such curve, though single readings can be large; an effect the other way counts as inactive or inconclusive. Unless noted, % is scaled to controls: 0 for no effect and ±100 for the full control effect.

SMILES	DT40 TDP1 no CPT	HT1080NT lethal	12-LOX inh	DT40 TDP1 CPT	IL1B secr inh	HT1080 IDH1KD tx
CC(=O)Nc1ccc(-c2ccc(=O)n3c2[C@@H]2C[C@@H](CN(C(=O)C(C)(C)C)C2)C3)cc1	.	.	26%[176 µM]	.	.	.
O=C(c1ccsc1)N1[C@H]2CC[C@@H]1c1cnc(-c3ccc(F)cc3)nc1C2	.	.	9%	.	.	.
CCOC(=O)[C@]12Cc3cc(OC)c(OC)cc3[C@H]1N(Cc1ccccc1)C(=O)c1ccccc12	14µM*	0%	1%	?	-5	-3%
C=CCN(C)C(=O)[C@H]1CN2CCC1C[C@@H]2Cn1cc(CNC)nn1 (stereo partly drawn)	.	.	83%[176 µM]	.	.	.
CC[C@@H](CO)NC(=O)[C@H]1C=C2c3cccc4c3c(cn4C)C[C@H]2N(C)C1	13µM*	.	?	8.4µM*	.	.
O=C(Nc1ccc(Oc2ccccc2)cc1)c1ccc(F)c(S(=O)(=O)N2CCN(c3cccc(Cl)c3)CC2)c1	3.7µM*	.	?	1.8µM*	.	.
COC[C@H]1C[C@@H](NC2CCOCC2)[C@H](O)[C@@H]1O	.	.	31%[176 µM]	.	.	.
CC(C)(C)NS(=O)(=O)c1ccc(OCC(=O)N2CCN(Cc3ccccc3)CC2)cc1	?	-3%	-11%	?	-14	0%
CCCS(=O)(=O)Nc1ccc2n(c1=O)C[C@H]1C[C@@H]2CN(Cc2cn(C)c3ccccc23)C1	.	.	68%	.	.	.
COc1ccc(CN2CCCC(C(=O)c3ccc(Cl)cc3)C2)c(OC)c1 (stereo not drawn)	18µM*	?	-5%	?	-68*	9.2µM*
Cc1cc(Cl)ccc1C(=O)C1CCCN(C2CCSCC2)C1 (stereo not drawn)	21µM*	-17%	-2%	26µM*	-28	-27%
O=C1CO[C@H]2CN(Cc3ncc[nH]3)C[C@H]2N1Cc1ccccn1	.	.	114%[176 µM]	.	.	.
COc1cc(C2c3cc4c(cc3CC3COC(=O)C32)OCO4)cc(OC)c1O (stereo not drawn)	0.29µM*	?	?	0.052µM*	26	?
C[C@]1(O)CCC2C3CC[C@H]4C[C@@H](OC(=O)[C@@H](N)CCCCN)CC[C@]4(C)C3CC[C@@]21C (stereo partly drawn)	26µM*	-3%	?	?	-8	0%
O=C1C=C(N2CC2)c2ccccc2C1=O	?	23µM*	?	?	63	?
Cc1cccc(NC(=O)CSc2nc3ccccc3c(=O)n2C)c1C	4.1µM*	1%	?	8.2µM*	-10	-1%
CCC(CC)c1cc([C@H]2CN3CC[C@H]2C[C@@H]3CNC(=O)COc2ccccc2)nc(-c2ccncc2)n1	.	.	0%	.	.	.
CCOC(=O)[C@]12Cc3c(cc(OC)c(OC)c3OC)[C@H]1N(Cc1ccccc1)C(=O)c1ccccc12	16µM*	-14%	-6%	?	?	-6%
CCCCC(CC)COP(=O)(OCC(CC)CCCC)OCC(CC)CCCC (stereo not drawn)	?	?	9%	?	-72*	-4%
CC1CC2CCC(O2)C(C)C(=O)OC(C)CC2CCC(O2)C(C)C(=O)OC(C)CC2CCC(O2)C(C)C(=O)OC(C)CC2CCC(O2)C(C)C(=O)O1 (stereo not drawn)	.	.	5%	.	.	.
Cc1cccc(NP2(=O)NCCCN2)c1	0%	3%	-2%	-6%	-13	3%
COC(=O)[C@@]1(Cc2ccccc2)[C@H]2C(=O)N(Cc3ccccc3)C(=O)[C@H]2[C@H]2CN=C(SCc3ccc(C#N)cc3)N21	?	12%	-25%	?	19	4%
O=[N+]([O-])c1ccc(N2CCCC2)cc1N/N=C1\CN2CCC1CC2	21µM*	14%	-29%	?	-16	23%
c1csc(-c2ccc(-c3cccs3)s2)c1	.	.	-5%	.	.	.
CN1C(=S)CN=C(c2ccccc2)c2cc(Cl)ccc21	15µM*	.	.	?	.	.
SMILES	DT40 TDP1 no CPT	HT1080NT lethal	12-LOX inh	DT40 TDP1 CPT	IL1B secr inh	HT1080 IDH1KD tx
C[N+](C)(C)CC1CCCCC1=O (stereo not drawn)	.	.	13µM*	.	.	.
CC(C)CCNC(=O)c1c(N)n(CC2CCCO2)c2nc3ccccc3nc12 (stereo not drawn)	29µM*	?	?	26µM*	?	?
O=C1c2ccccc2S(=O)(=O)c2cc(C(=O)N3CCN(c4c(Cl)cncc4Cl)CC3)ccc21	15µM*	2%	-8%	?	0	-10%
CCN(CC)CCCCN1c2ccccc2Oc2ccc(Cl)cc21	.	.	61%	.	.	.
C[C@]12CC[C@H]3[C@@H](CCC4=CC(=O)CC[C@@]43C)[C@H]1CC[C@H]2O	.	.	2%	.	.	.
Cn1nc(-c2ccc(F)cc2)cc1[C@H]1CN2CC[C@H]1C[C@@H]2CNC(=O)c1ccc2c(c1)OCO2	.	.	26%	.	.	.
O=c1c2ccccc2nc(/C=C/c2ccc(O)c(O)c2)n1-c1ccccc1	26µM*	-19%	11%	?	-16	-21%
CCNCCc1ccccc1	.	.	0%	.	.	.
CN1CCCC(C(=O)c2ccc(-c3ccccc3)cc2)C1 (stereo not drawn)	18µM*	-27%	0%	?	-12	-22%
CC(C)(C)c1ccc(OCC(=O)N2CCN(Cc3nc(N)c4ccccc4n3)CC2)cc1	.	.	-1%	.	.	.
CCOC(=O)C1CCCN(Cc2ccc(-c3ccccc3)cc2)C1 (stereo not drawn)	?	-1%	?	?	-9	-3%
C=C[C@H]1CN2CC[C@H]1C[C@@H]2CNC(=O)c1ccc2ccccc2c1	.	.	53%[176 µM]	.	.	.
O=C([C@H]1CN2CCC1C[C@@H]2Cn1cc(COc2ccccc2)nn1)N1CCOCC1 (stereo partly drawn)	.	.	8%[176 µM]	.	.	.
c1ccc(C(O[C@H]2CCCN(CCc3ccc4c(c3)OCO4)C2)c2ccccc2)cc1	24µM*	.	?	?	.	.
COc1ccc(N2CCN(C(=O)CCCCCn3c(=S)[nH]c4ccc(N5CCOCC5)cc4c3=O)CC2)cc1	2.9µM*	-22%	22%	4.1µM*	-22	-18%
COCCNC(=O)[C@H]1CN2CC[C@H]1C[C@@H]2Cn1cc(CC2CCCCC2)nn1	.	.	2%[176 µM]	.	.	.
O=C(CCl)c1ccc(Cl)cc1Cl	14µM*	.	?	22µM*	.	.
